Consider 44 molecules from PubChem BioAssay AID1851 (National Center for Advancing Translational Sciences (NCATS), 2009).

The structures appear in SMILES notation. Where “and” joins values, the source holds several entries; their conditions need not be identical. Equal entries are not always repeated. In all, about 16,000 compounds went through this assay and about 5,100 (32%) were called active. Not shown: some 25% with an inconclusive outcome. The list shows a part of the results. A number with no mark means an inactive call. Calls come from the whole dose curve; as a rule, active = well fitted curve in the direction sought with a large enough effect; inconclusive = small, poorly fitted or top-dose-only effect, or effect the other way; inactive = no such curve, though single readings can be large or run the other way.

For orientation: AC50 means the concentration at which the activity in the assay is half-maximal.
% is set by controls: 0 for no effect and ±100 for the full control effect.

Chain of Cytochrome P450 3A4 (Homo sapiens) (P08684 whole entry, looked up): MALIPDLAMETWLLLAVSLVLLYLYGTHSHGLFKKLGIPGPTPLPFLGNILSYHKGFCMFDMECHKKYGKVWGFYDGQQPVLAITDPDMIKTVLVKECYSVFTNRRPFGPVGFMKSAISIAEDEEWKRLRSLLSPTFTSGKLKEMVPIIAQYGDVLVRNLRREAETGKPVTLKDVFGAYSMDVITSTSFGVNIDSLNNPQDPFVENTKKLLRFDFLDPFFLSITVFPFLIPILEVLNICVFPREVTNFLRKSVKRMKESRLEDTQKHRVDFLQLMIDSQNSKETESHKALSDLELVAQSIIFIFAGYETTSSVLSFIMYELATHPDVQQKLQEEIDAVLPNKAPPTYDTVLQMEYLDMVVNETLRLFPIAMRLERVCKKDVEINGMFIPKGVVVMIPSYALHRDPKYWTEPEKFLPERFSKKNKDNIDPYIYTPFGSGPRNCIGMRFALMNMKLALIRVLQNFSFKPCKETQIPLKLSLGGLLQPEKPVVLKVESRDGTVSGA

The assay addresses Cytochrome P450 3A4 (Homo sapiens) (UniProt P08684). The experiment in a line: Cytochrome panel assay with activity outcomes. The settings on record: recombinant CYP, pro-luciferin dealkylation, luminescence, p450-cyp3a4; series mostly up to 57.1 µM; activity, negative = inhibition: at the top concentration.
As to `O=C(NC[C@@H](O)CO)c1c(I)c(C(=O)NC[C@@H](O)CO)c(I)c(N(CCO)C(=O)CO)c1I`, the activity, negative = inhibition is -4.08% [at 25.6 µM].

Consider `COc1ccc(/C=N/NC(=O)c2cccc([N+](=O)[O-])c2)cc1OS(=O)(=O)c1ccc(C)cc1`, for which the activity, negative = inhibition is -20.3% [at 2.29 µM].

Regarding `CC1(C)CCC=[N+]1[O-]`, the “activity, negative = inhibition” value is 16.1%.

Consider `CN(C)S(=O)(=O)c1ccc(NC(=O)COC(=O)c2ccccn2)cc1`, for which the “activity, negative = inhibition” value was -17.6%.

For `COc1ccc(OC)c(NC(=O)c2c3c(nc4ccccc24)CCC3)c1`, the AC50 was 7.08 µM (active).

In the case of `NCCNc1ncnc2ccc(Cl)cc12`, the activity, negative = inhibition is -27.5% [at 11.4 µM].

On to `COc1ccccc1CNc1ncncc1-c1ccccc1OC`, for which the half-maximal activity concentration (AC50) is 0.2 µM (active).

Consider `O=C(Oc1ccccc1N1C(=O)C2CCCCC2C1=O)c1ccccc1` (centres undefined), for which the activity, negative = inhibition was -1.02% [at 2.29 µM].

In the case of `CCOC(=O)c1c(C)oc2c1cc(O)c1ccccc12`, the AC50 is 14.1 µM (active).

`Cc1cc(C)n2c(SCC(=O)N(C)C3CCS(=O)(=O)C3)nnc2n1` (centres undefined): the “activity, negative = inhibition” value was -7.37%.

Consider `O=P(O)(O)O[C@@H]1O[C@H](CO)[C@@H](O)[C@H](O)[C@@H]1O`, for which the activity, negative = inhibition was -3.16% [at 11.4 µM].

As to `O=C(O)CCC(=O)N1CCC[C@H]1C(=O)O`, the “activity, negative = inhibition” value is -4.42%.

As to `O=c1nc(N2CCOCC2)ccn1-c1nc(-c2ccccc2)oc1-c1ccccc1`, the “activity, negative = inhibition” value is -11.6%.

With `CN1CCN(c2ncnc3ccc(-c4ccccc4Cl)cc23)CC1`, the AC50 was 5.01 µM (active).

On to `Nc1[nH]n2c(=O)cc(-c3ccccc3)nc2c1N=Nc1ccccc1`, for which the “activity, negative = inhibition” value is -10.8% [at 2.29 µM].

With `CCCCN1C(=O)C(NC(=O)C2CC2)(C(F)(F)F)C2=C1CC(C)(C)CC2=O` (centres undefined), the “activity, negative = inhibition” value was 5.27% [at 2.29 µM].

Consider `Fc1ccccc1NC(=S)NCCc1ccccc1`, for which the AC50 is 12.6 µM (active).

For the molecule `COc1ccccc1NC(=O)C(C/C=C(\C)Cl)C(C)=O` (centres undefined), the AC50 was 14.1 µM (active).

For the molecule `NCCOB(c1ccccc1)c1ccccc1`, the AC50 is 12.6 µM (active).

Consider `CCc1c(O)c2c(c(O)c1C(C)=O)C(=O)c1c(cc(O)c(C(=O)O)c1C(=O)O)C2=O`, for which the activity, negative = inhibition was 2.06% [at 11.4 µM].

Consider `O=C(O)CSc1ccn(Cc2ccccc2)c1`, for which the activity, negative = inhibition is -1.15% [at 11.4 µM].

Consider `COCCn1c(=O)c(C)nc2cnc(Nc3cccc(OC)c3)nc21`, for which the AC50 is 15.8 µM (active).

On to `COc1ccc(O[C@H]2C=C[C@@H](c3ccccc3)O[C@@H]2CO/N=C(\C)CCN2CCCc3nc(C)c(C)cc32)cc1`, for which the AC50 was 3.16 µM (active).

For `Cc1cccc(-c2n[nH]c([N+](=O)[O-])n2)c1`, the activity, negative = inhibition is -5.58% [at 2.29 µM].

For the molecule `COC(=O)c1cc(NS(=O)(=O)c2ccc(N3CCCCCC3)c([N+](=O)[O-])c2)cc(C(=O)OC)c1`, the AC50 is 6.31 µM (active).

Turning to `COc1ccccc1-c1nc(NCc2cccnc2)c2ccccc2n1`, the AC50 is 10 µM (active).

Regarding `Cc1ccccc1OCCNC(=O)c1ccccc1Sc1ccccc1C#N`, the AC50 was 14.1 µM (active).

On to `COc1ccc(O[C@H]2C=C[C@@H](c3ccccc3)O[C@H]2COC(=O)CC/C(C)=N\O[C@@H](C)c2cn([C@H](CO)Cc3ccccc3)nn2)cc1`, for which the half-maximal activity concentration (AC50) is 3.98 µM (active) and 5.01 µM (active).

Turning to `CCN(CC)c1ccc2c(c1)OC(N)=C(C#N)C2c1cccnc1` (centres undefined), the AC50 was 0.891 µM (active).

For the molecule `Cc1cccc([C@@H]2CN(C)CCc3c2cc(O)c(O)c3Cl)c1`, the “activity, negative = inhibition” value was 7.75%.

In the case of `CNc1c2c(nn1C)CCCC2`, the “activity, negative = inhibition” value is 2.07%.

On to `COc1ccc(C(=O)N2CCC[C@@]3(CCN(C(=O)Nc4ccccc4)C3)C2)cc1`, for which the AC50 is 15.8 µM (active).

For `O=S(=O)(c1ccccc1)N1N=C(c2cccs2)CC1c1ccc(Br)cc1` (centres undefined), the half-maximal activity concentration (AC50) is 2 µM (active).

`CC(C)CC(=O)N1CCC(N2CCN(c3ccccc3)CC2)CC1`: the activity, negative = inhibition was 6.02% [at 2.29 µM].

Take `Cc1cnc(CNc2ncnc3ccc(-c4ccccc4CN(C)C)cc23)cn1`: the “activity, negative = inhibition” value was -33.4%.

With `CC(C)C(O)(C(C)C)C(C)C`, the activity, negative = inhibition is -4.9% [at 11.4 µM].

For `COc1ccc(CCn2c(=N)c(C(=O)NCc3ccco3)cc3c(=O)n4ccccc4nc32)cc1`, the AC50 is 14.1 µM (active).

As for `O=C(CN1C(=O)c2ccccc2C1=O)NC1(C(=O)O)CCCC1`, the activity, negative = inhibition is -10.2% [at 11.4 µM].

As for `NS(=O)(=O)c1ccc(CCNC(=O)C2CCCN2C(=O)OCc2ccccc2)cc1` (centres undefined), the concentration at half-maximal activity (AC50) is 12.6 µM (active).

As for `COc1ccc(-n2c(CNC(=O)c3ccc(S(=O)(=O)N4CCCC4)cc3)n[nH]c2=S)cc1`, the AC50 is 12.6 µM (active).

For the molecule `CN(C)C(=O)c1ccc(-c2nccc(NCc3cccnc3)n2)cc1`, the AC50 is 15.8 µM (active).

For the molecule `CN(C)CCCN1CC(C(=O)O)CC1=O` (centres undefined), the AC50 entry was “inactive”.

On to `CC1(C)C2([N+](=O)[O-])CN3CC1([N+](=O)[O-])CN(C2)C3c1ccccc1` (centres undefined), for which the activity, negative = inhibition is 0.512% [at 2.29 µM].

For `CC(C)n1nnnc1SCC(=O)NCCc1ccccc1`, the AC50 was 14.1 µM (active).
